# From PubChem BioAssay (Tox21)
# Results filed as inconclusive are left out. A call without a number means that no potency is given here. Values without a mark were called inactive. Calls of active or inactive are those of the source. Unless noted, calls follow the shape of the dose curve; as a rule, active = well fitted curve in the direction sought with a large enough effect in the repeat runs; inconclusive = weak or mixed curves; inactive = no such curve, though single readings can be large; an effect the other way counts as inactive or inconclusive.
# How the values were obtained:
# [1] = qHTS assay to identify small molecule agonists of the vitamin D receptor (VDR) signaling pathway - cell viability counter screen (AID 743224); also: series mostly up to about 63 µM; nearly all actives have a fitted effect of over 50% in size
# How it was run: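 In parallel with the bla FRET readout, cytotoxicity toward VDR-bla cells after 16 h compound exposure was assessed by CellTiter-Glo, with luminescence recorded after a 30 min room-temperature incubation.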
# [2] = qHTS assay to identify small molecule antagonists of the vitamin D receptor (VDR) signaling pathway - cell viability counter screen (AID 743225); also: nearly all actives have a fitted effect of over 50% in size
# How it was run: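 Cytotoxicity counter screen read by CellTiter-Glo luminescence (30 min, room temperature) in the same wells as the VDR-bla antagonist readout. HEK 293T VDR-UAS-bla cells had 16 h at 37C with compound and 3 nM (final) 1-alpha,25-dihydroxyvitamin D3, then 2 h with FRET substrate.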
# [3] = qHTS assay to identify small molecule agonists of the NFkB signaling pathway (AID 1159509; active = well fitted curve in the direction sought with a large enough effect in the signal ratio in the repeat runs, not every such curve was filed as active; the % refers to the signal ratio; also: series mostly up to about 61 µM)
# How it was run: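 Agonist activity was read as beta-lactamase-driven FRET change (460 and 530 nm emission, 405 nm excitation) following 1.5 hr substrate loading at room temperature. Beforehand, ME-180 NFkB-bla reporter cells were treated with compounds for 5 hr at 37 C.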
# [4] = qHTS assay to identify small molecule agonists of the NFkB signaling pathway - cell viability counter screen (AID 1159515; calls by dose curve; also: series mostly up to about 61 µM; nearly all actives have a fitted effect of over 55% in size)
# How it was run: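 Plate 2,000 NFkB-bla ME-180 cells/well; incubate overnight. Add compounds, 5 hr at 37 C. Add FRET substrate, 1.5 hr RT. Add CellTiter-Glo, 30 min RT; read luminescence.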
# [5] = qHTS assay to identify small molecule agonists of the endoplasmic reticulum stress response signaling pathway (AID 1159516; active = well fitted activation curve with a large enough effect in the signal ratio in the repeat runs, not every such curve was filed as active; the % refers to the signal ratio)
# How it was run: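 Beta-lactamase expression from the ER stress response element in HeLa reporter cells is quantified with the LiveBLAzer B/G FRET substrate, read at 405 nm excitation after 2 hr at room temperature, following 5 hr compound treatment at 37 C.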
# [6] = qHTS assay to identify small molecule agonists of the endoplasmic reticulum stress response signaling pathway - cell viability counter screen (AID 1159517; calls by dose curve; also: series mostly up to about 61 µM; nearly all actives have a fitted effect of over 50% in size)
# How it was run: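 In parallel with the ESRE reporter read, cytotoxicity was scored by CellTiter-Glo luminescence (30 min, room temperature) on HeLa ESRE-bla cells dosed for 5 hr.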
# [7] = qHTS assay to identify small molecule antagonists of the retinoid-related orphan receptor gamma (ROR-gamma) signaling pathway - cell viability counter screen (AID 1159520); also: nearly all actives have a fitted effect of over 50% in size
# How it was run: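 Tet-on ROR gamma CHO cells were given compounds for 2 hr, then doxycycline hyclate at 1 uM final, and incubated 16 hr at 37 C. Viability was measured as ATP content by CellTiter-Glo luminescence.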
# [8] = qHTS assay to identify small molecule agonists of the AP-1 signaling pathway - cell viability counter screen (AID 1159525; calls by dose curve; also: nearly all actives have a fitted effect of over 55% in size)
# How it was run: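 Same-well cytotoxicity counter screen of the Tox21 10K library in ME-180 cells. The readout is ATP-dependent luminescence after 5 h compound treatment. Data are normalised to DMSO and tetra n-octyl ammonium bromide controls.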
# [9] = qHTS assay to identify small molecule agonists of the AP-1 signaling pathway (AID 1159526; calls by dose curve)
# [10] = molecular target: Retinoic acid receptor RXR-alpha (Homo sapiens) (UniProt P19793); experiment: qHTS assay to identify small molecule agonists of the RXR signaling pathway (AID 1159527; calls by dose curve; also: nearly all actives have a fitted effect of over 35% in size)
# Retinoic acid receptor RXR-alpha (Homo sapiens), sequence (P19793 whole entry, looked up): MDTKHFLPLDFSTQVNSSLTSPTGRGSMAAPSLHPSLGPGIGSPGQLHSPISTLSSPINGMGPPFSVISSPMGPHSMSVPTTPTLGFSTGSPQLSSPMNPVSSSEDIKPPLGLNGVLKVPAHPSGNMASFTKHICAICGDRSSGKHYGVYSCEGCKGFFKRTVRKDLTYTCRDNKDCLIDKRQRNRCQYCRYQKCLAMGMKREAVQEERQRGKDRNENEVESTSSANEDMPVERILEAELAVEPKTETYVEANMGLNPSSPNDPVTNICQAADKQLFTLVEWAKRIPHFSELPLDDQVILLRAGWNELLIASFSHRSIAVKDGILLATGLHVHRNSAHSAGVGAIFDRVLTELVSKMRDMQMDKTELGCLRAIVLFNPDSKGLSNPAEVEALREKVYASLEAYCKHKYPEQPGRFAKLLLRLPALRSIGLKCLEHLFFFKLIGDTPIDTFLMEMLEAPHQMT
# How it was run: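 Agonist-mode beta-lactamase reporter assay: HEK 293T RXR-alpha-UAS-bla cells treated 16 hr at 37 C with compounds, 9-cis retinoic acid as positive control. LiveBLAzer FRET substrate, 405 nm excitation, 460/530 nm emission.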
# [11] = qHTS assay to identify small molecule antagonists of the retinoid acid receptor (RAR) signaling pathway - cell viability counter screen (AID 1159551); also: nearly all actives have a fitted effect of over 35% in size
# How it was run: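 Viability of C3RL4 cells is quantified from ATP by luminescence after 6 h treatment at 37 C with compounds and 1 uM retinol.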
# [12] = qHTS assay to identify small molecule agonists of the retinoic acid receptor (RAR) signaling pathway (AID 1159553)
# How it was run: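 Compounds dissolved in DMSO were pinned onto C3RL4 cells seeded the previous day, and plates were held 6 hr at 37 C. RARE-driven luciferase output was then read by luminescence.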
# [13] = qHTS assay to identify small molecule agonists of the RXR signaling pathway - cell viability counter screen (AID 1159529)
# How it was run: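 CellTiter-Glo luminescence gave viability in the wells also read for beta-lactamase. Cells (RXR-alpha-UAS-bla HEK 293T, 2% charcoal-stripped FBS medium) had 5 hr plating, then 16 hr compound exposure at 37 C; tetraoctyl ammonium bromide served as positive control.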
# [14] = qHTS assay to identify small molecule antagonists of the retinoic acid receptor (RAR) signaling pathway (AID 1159552; also: nearly all actives have a fitted effect of over 50% in size)
# How it was run: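 Luminescent RARE reporter read-out in C3RL4 cells: 6 hr co-treatment at 37 C of test compounds with retinol at 1 uM final. Cells plated overnight beforehand; luciferase reagent incubated 30 min at room temperature before reading.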
# [15] = qHTS assay to identify small molecule antagonists of the estrogen related receptor (ERR) signaling pathway - cell viability counter screen (AID 1224818);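 also: series mostly up to about 46 µM; viability measured after 17.5 h of compound exposure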
# How it was run: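 Cytotoxicity check run alongside the ERR antagonist screen: cells exposed to test compounds 17.5 h at 37 C, viability taken as CellTiter-Fluor fluorescence intensity.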
# [16] = qHTS assay to identify small molecule antagonists of the estrogen related receptor signaling pathway with the pleiotropic PPARgamma coactivator (PGC) cell viability counter screen (AID 1224822;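 also: series mostly up to about 46 µM; viability read after 17.5 h compound exposure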)
# How it was run: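 Viable cell signal (CellTiter-Fluor, 30 min, 37 C/5% CO2) was measured in PGC/ERR cells after a 17.5 h compound incubation.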
# [17] = qHTS assay to identify small molecule antagonists of the estrogen related receptor (ERR) signaling pathway from Tox21 library - cell viability counter screen (AID 1224834); also: nearly all actives have a fitted effect of over 30% in size
# How it was run: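 In this quantitative HTS format, ERR cells receive compounds in DMSO and are incubated for 17.5 h at 37 C. Live-cell protease activity is then detected with CellTiter-Fluor.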
# [18] = molecular target: Nuclear receptor ROR-gamma (Homo sapiens) (UniProt P51449); experiment: qHTS assay to identify small molecule antagonists of the retinoid-related orphan receptor gamma (ROR-gamma) signaling pathway (AID 1159521)
# How it was run: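 Antagonist read-out: drop in luminescence (ONE-Glo) from an RORE-LUC reporter in CHO cells with doxycycline-inducible ROR-gamma; 2 hr compound pretreatment, 1 uM doxycycline, 16 hr incubation at 37 C.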
Compound,Potency [1],Potency [2],outcome [3],outcome [4],outcome [5],outcome [6],Potency [7],outcome [8],Potency [9],Potency [10],outcome [11],Potency [12],Potency [13],Potency [14],outcome [15],outcome [16],Potency [17],Potency [18]
O=S(=O)(O)C(F)(F)F,inactive,inactive,inactive,inactive,inactive,inactive,inactive,inactive,inactive,inactive,inactive,inactive,–,–,–,–,–,–
Cc1nnc(SCC2=C(C(=O)O)N3C(=O)[C@@H](NC(=O)Cn4cnnn4)[C@H]3SC2)s1,–,–,inactive,inactive,inactive,inactive,inactive,–,inactive,inactive,inactive,inactive,inactive,inactive,inactive,inactive,–,–
FC(F)(F)C(F)(F)C(F)(F)C(F)(F)C(F)(F)C(F)(F)C(F)(F)C(F)(F)Br,–,inactive,inactive,inactive,inactive,inactive,inactive,inactive,inactive,inactive,inactive,inactive,–,inactive,–,–,inactive,–
CCCNC(C)C(=O)Nc1c(C)csc1C(=O)OC (stereo not drawn),inactive,inactive,inactive,inactive,inactive,inactive,inactive,inactive,inactive,–,inactive,inactive,inactive,inactive,–,–,inactive,–
OCCN1CCN(CCO)CC1,inactive,inactive,inactive,inactive,inactive,inactive,inactive,–,inactive,inactive,inactive,inactive,inactive,–,–,–,inactive,–
CC[C@H]1CC[C@H](NCc2cc3c(cc2OC)[C@H]2C[C@H]2C(=O)N3C)[C@H](c2ccccc2)N1,–,inactive,inactive,inactive,inactive,–,inactive,inactive,–,–,inactive,–,inactive,–,–,–,–,30.6 µM (active)
OCCN(CCO)CCN(CCO)CCO,inactive,inactive,inactive,inactive,inactive,inactive,inactive,inactive,inactive,inactive,inactive,inactive,–,inactive,–,–,–,–
CN1C(=O)CC(c2ccccc2)C1=O (stereo not drawn),–,inactive,inactive,inactive,inactive,inactive,inactive,inactive,inactive,inactive,inactive,inactive,–,inactive,–,–,inactive,–
CCCC(CCC)(C(=O)OCC)C(=O)OCC,inactive,inactive,inactive,inactive,inactive,inactive,inactive,inactive,inactive,inactive,inactive,inactive,inactive,–,–,–,–,–
Cc1ccc(C)c(N)c1,inactive,inactive,inactive,inactive,inactive,inactive,inactive,inactive,inactive,inactive,inactive,inactive,inactive,–,–,–,inactive,–
COC(=O)C(C)O (stereo not drawn),inactive,inactive,inactive,inactive,inactive,inactive,inactive,inactive,inactive,–,inactive,inactive,inactive,inactive,–,–,inactive,–
CC(=O)Nc1ccc(C)c(Cl)c1,inactive,inactive,inactive,inactive,inactive,inactive,inactive,inactive,inactive,inactive,inactive,inactive,–,inactive,–,–,–,–
CCN(CC)CCNC(=O)COc1ccc(Cl)cc1,inactive,inactive,inactive,inactive,inactive,inactive,inactive,inactive,inactive,–,inactive,inactive,inactive,–,–,–,–,–
CC/C=C\CCOC(=O)C(C)C,–,inactive,inactive,inactive,inactive,inactive,inactive,–,inactive,inactive,inactive,inactive,inactive,inactive,–,–,inactive,–
CC(CNC1CCCCC1)OC(=O)c1ccccc1 (stereo not drawn),inactive,inactive,inactive,inactive,inactive,inactive,inactive,inactive,inactive,inactive,inactive,inactive,inactive,–,–,–,–,–
NNS(=O)(=O)c1ccc(Oc2ccc(S(=O)(=O)NN)cc2)cc1,–,inactive,inactive,inactive,inactive,inactive,inactive,–,inactive,inactive,inactive,inactive,inactive,inactive,–,–,inactive,–
Cn1cnc2c(F)c(Nc3ccc(Br)cc3Cl)c(C(=O)NOCCO)cc21,inactive,inactive,inactive,inactive,inactive,inactive,inactive,–,inactive,inactive,inactive,inactive,inactive,inactive,–,–,inactive,–
CCN[C@H]1CN(CCCOC)S(=O)(=O)c2sc(S(N)(=O)=O)cc21,inactive,inactive,inactive,inactive,inactive,inactive,inactive,inactive,inactive,inactive,inactive,inactive,–,inactive,–,–,inactive,–
